The results in this text go back to ChEMBL document CHEMBL1157539, “Thousands of chemical starting points for antimalarial lead identification” (Nature, 2010).

By Inhibition is commonly meant the relative decrease from the control value, in per cent. A lower Inhibition goes with a weak effect.

For one test, the system named is Plasmodium falciparum. The test is described as follows: GSK_TCMDC: Inhibition of Plasmodium falciparum 3D7 in whole red blood cells, using parasite LDH activity as an index of growth. Test compounds present at 2uM. The format is functional.
For the molecule `O=[N+]([O-])c1cc2c(cc1C=NNc1nc(=Nc3ccccc3)[nH]c(=Nc3ccccc3)[nH]1)OCO2`, the Inhibition was 98%.
For `NC(=O)C1Cc2ccccc2CN1CC(=O)Nc1ccccc1Sc1ccccc1` (stereo not given), the Inhibition is given as 100%.
On the same count and under the same terms, next, `NCCCNc1nc(Nc2ccc(C(F)(F)F)cc2F)c2c(=O)[nH]ccc2n1.O=C(O)C(F)(F)F`: 95%; `Cc1cc(Nc2ccccc2)nc(NCCOc2ccccc2)n1.Cl`: 100%; `Cc1cc(NC(=O)CCCN2CCN(c3cccc(Cl)c3Cl)CC2)ccc1N1CCN(C(C)C)CC1.Cl`: 100%.
In turn, `CCCc1cc(Cc2cnc(N)nc2N)cc2c1OC(C)C2C.Cl` (stereo not given) showed an Inhibition of 98%.
Same read-out and setting: the figure for `CCC(O)c1ccc(Br)cc1NC(=O)c1cccc(Cl)c1` (stereo not given) is 80%; for `Clc1cc(Nc2ccnc3ccc(Br)cc23)ccc1Oc1ccc2ccccc2c1Cl` it is 100%; for `O=C(NCCCCCN1CCC(c2c[nH]c3ccccc23)CC1)Nc1cccc(Cl)c1` it is 86%.
The same measure, in the same setting: next, `CC(=O)Nc1ccc(CN2CCCN(c3cc(NC(=O)c4cccc(C)c4)ccn3)CC2)cc1.O=C(O)C(F)(F)F`: 92%; `CCN1CCC(N(Cc2ccc(-c3ccc(C(F)(F)F)cc3)cc2)C(=O)CCCCn2c(CCc3cccc(F)c3F)nc(=O)c3ccccc32)CC1`: 90%; `COc1ccc(C2=CCN(c3ccc(Cl)c(Cl)c3)C2=O)cc1OCCN1CCCCC1.Cl`: 97%.
Same read-out and setting: the figure for `CC(C)(C)SC1SC(SC(C)(C)C)C(OC(=O)c2ccccc2)C(OC(=O)c2ccccc2)C1OC(=O)c1ccccc1` (stereo not given) is 95%.
Consider `CC(C)=CCc1c(-c2ccc(O)cc2O)oc2c3c(cc(O)c2c1=O)OC(C)(C)C=C3` [MORUSIN], for which the Inhibition is given as 89%.
Still for that read-out and setting: the figure for `COc1cccc(CNC(=O)c2ccnc(-c3cccc(CN(C)C4CCN(C)CC4)c3)c2)c1.O=C(O)C(F)(F)F` is 100%.
For the molecule `CC(C)(C)OC(=O)N1CCC(C2CCN(C(=O)OC(C)(C)C)CC2)CC1`, the Inhibition is reported as 86%.
On the same count and under the same terms, next, `CC(=O)Nc1ncc(C(=O)Nc2cccc(-c3ccc(-c4nc5cc(C(F)(F)F)ccc5[nH]4)s3)c2)s1`: 100%; `Cc1ccccc1C1CCN(C2CCC(NC(=O)/C=C/c3ccc(F)cc3)CC2)CC1` (stereo not given): 87%.
Same read-out and setting: the figure for `CCCCCCNc1cc(C)nc2ccc(OC)cc12.Cl` is 100%.
Still for that read-out and setting: the figure for `Cc1cc2nc(-c3ccc(C(=O)NCc4ccc(Cl)c(Cl)c4)cc3)[nH]c2cc1C` is 96%.
Molecule `COc1c(C2CCN(CCCCNC(=O)c3ccc(-c4ccc(Cl)cc4)cn3)CC2)ccc2c1CCCC2` had an Inhibition of 93%.
Same read-out and setting: the figure for `COc1ccc(CNCc2ccccc2)cc1-c1ccc(S(=O)(=O)NCCN2CCCC2)s1.O=C(O)C(F)(F)F` is 100%.
The same measure, in the same setting: next, `COc1cccc(-c2cnc(N)c(-c3nc4ccc(C(F)(F)F)cc4[nH]3)c2)c1.Cl`: 99%; `Cc1cccc2nc(-c3ccc(-c4cccc(CN5CCC(N)C5)c4)s3)[nH]c12.O=C(O)C(F)(F)F` (stereo not given): 95%; `CCC(C)CN1CCN(c2ccc(NC(=O)c3cccs3)cc2)CC1C.O=C(O)C(F)(F)F` (stereo not given): 94%.
On to `Cc1cccc2nc(-c3cccc(-c4ccc(C(=O)NCCc5ccc(O)c(=O)[nH]5)cc4)c3)[nH]c12`, for which the Inhibition is on record as 85%.
In turn, `CN(C)CC1CCCN1Cc1ccccc1-c1cnn(C)c(=O)c1Oc1ccc(F)cc1.O=C(O)C(F)(F)F` (stereo not given) showed an Inhibition of 91%.
On the same count and under the same terms, the figure for `CCCCn1c(=N)c(C(=O)NCc2cccnc2)cc2c(=O)n3cccc(C)c3nc21` is 100%; for `Fc1ccc2[nH]ccc(=NN=Cc3ccccc3Cl)c2c1` it is 100%.
Still for that read-out and setting: next, `Cl.O=C(c1cccc(COc2ccc3c(c2)CCN(C2CCCC2)CC3)c1)N1CCN(c2ccncc2)CC1`: 100%; `CNCCNCc1cccc(-c2ccc(-c3nc4cccc(C)c4[nH]3)s2)c1.O=C(O)C(F)(F)F`: 92%.
`COc1cc2nc(NCCc3ccccc3)nc(NCc3nccs3)c2cc1OC` came in with an Inhibition of 99%.
Still for that read-out and setting: the figure for `N=C(N)NN=Cc1c[nH]c2ccc(-c3ccccc3)cc12.O=C(O)/C=C\C(=O)O` is 84%; for `CCCC(=O)NC(c1cccs1)c1cc(Cl)c2cccnc2c1O` (stereo not given) it is 87%.
Still for that read-out and setting: next, `Cl.Oc1ccccc1CNCC12CC3CC(CC(C3)C1)C2`: 98%; `CN(C)CCNC(=O)[C@H](CC1CCCCC1)NC(=O)c1ccc(O)c(-c2ccc(Cl)c(Cl)c2)c1`: 98%; `Cc1cccc2nc(-c3ccc(-c4ccc(NC(=O)C5CCN(C)CC5)cc4)cc3)[nH]c12`: 100%.
With `Fc1cccc(COc2ccc(Nc3ncnc4sc(C#CCNC5CCCC5)cc34)cc2Cl)c1`, the Inhibition is reported as 100%.
The same measure, in the same setting: the figure for `Cc1onc(-c2c(Cl)cccc2Cl)c1C(=O)NC1=NC(C)(C)ON1c1ccccc1` is 97%.
Still for that read-out and setting: next, `CC[C@H](C)[C@@H](C(=O)N1CCOCC1)N1CC[C@H](NS(=O)(=O)CC(C)(C)c2ccc(Cl)cc2)C1=O`: 100%.

Another test has as its system Plasmodium falciparum. Put plainly: GSK_TCMDC: Inhibition of Plasmodium falciparum Dd2 in whole red blood cells, using parasite LDH activity as an index of growth. Test compounds present at 2uM. Type of test: functional.
With `O=[N+]([O-])c1cc2c(cc1C=NNc1nc(=Nc3ccccc3)[nH]c(=Nc3ccccc3)[nH]1)OCO2`, the Inhibition came out at 46%.
Still for that read-out and setting: the figure for `NC(=O)C1Cc2ccccc2CN1CC(=O)Nc1ccccc1Sc1ccccc1` (stereo not given) is 99%; for `NCCCNc1nc(Nc2ccc(C(F)(F)F)cc2F)c2c(=O)[nH]ccc2n1.O=C(O)C(F)(F)F` it is 15%.
The same measure, in the same setting: the figure for `Cc1cc(Nc2ccccc2)nc(NCCOc2ccccc2)n1.Cl` is 48%.
Still for that read-out and setting: the figure for `Cc1cc(NC(=O)CCCN2CCN(c3cccc(Cl)c3Cl)CC2)ccc1N1CCN(C(C)C)CC1.Cl` is 53%; for `CCCc1cc(Cc2cnc(N)nc2N)cc2c1OC(C)C2C.Cl` (stereo not given) it is 0%.
With `CCC(O)c1ccc(Br)cc1NC(=O)c1cccc(Cl)c1` (stereo not given), the Inhibition was found to be 52%.
`Clc1cc(Nc2ccnc3ccc(Br)cc23)ccc1Oc1ccc2ccccc2c1Cl` had an Inhibition of 93%.
The same measure, in the same setting: the figure for `O=C(NCCCCCN1CCC(c2c[nH]c3ccccc23)CC1)Nc1cccc(Cl)c1` is 0%; for `CC(=O)Nc1ccc(CN2CCCN(c3cc(NC(=O)c4cccc(C)c4)ccn3)CC2)cc1.O=C(O)C(F)(F)F` it is 10%.
`CCN1CCC(N(Cc2ccc(-c3ccc(C(F)(F)F)cc3)cc2)C(=O)CCCCn2c(CCc3cccc(F)c3F)nc(=O)c3ccccc32)CC1`: the Inhibition came to 77%.
Still for that read-out and setting: the figure for `COc1ccc(C2=CCN(c3ccc(Cl)c(Cl)c3)C2=O)cc1OCCN1CCCCC1.Cl` is 99%; for `CC(C)(C)SC1SC(SC(C)(C)C)C(OC(=O)c2ccccc2)C(OC(=O)c2ccccc2)C1OC(=O)c1ccccc1` (stereo not given) it is 45%; for `CC(C)=CCc1c(-c2ccc(O)cc2O)oc2c3c(cc(O)c2c1=O)OC(C)(C)C=C3` [MORUSIN] it is 8%.
The molecule `COc1cccc(CNC(=O)c2ccnc(-c3cccc(CN(C)C4CCN(C)CC4)c3)c2)c1.O=C(O)C(F)(F)F` returned an Inhibition of 46%.
Still for that read-out and setting: the figure for `CC(C)(C)OC(=O)N1CCC(C2CCN(C(=O)OC(C)(C)C)CC2)CC1` is 28%; for `CC(=O)Nc1ncc(C(=O)Nc2cccc(-c3ccc(-c4nc5cc(C(F)(F)F)ccc5[nH]4)s3)c2)s1` it is 99%.
The same measure, in the same setting: the figure for `Cc1ccccc1C1CCN(C2CCC(NC(=O)/C=C/c3ccc(F)cc3)CC2)CC1` (stereo not given) is 30%; for `CCCCCCNc1cc(C)nc2ccc(OC)cc12.Cl` it is 94%; for `Cc1cc2nc(-c3ccc(C(=O)NCc4ccc(Cl)c(Cl)c4)cc3)[nH]c2cc1C` it is 83%.
On the same count and under the same terms, the figure for `COc1c(C2CCN(CCCCNC(=O)c3ccc(-c4ccc(Cl)cc4)cn3)CC2)ccc2c1CCCC2` is 14%; for `COc1ccc(CNCc2ccccc2)cc1-c1ccc(S(=O)(=O)NCCN2CCCC2)s1.O=C(O)C(F)(F)F` it is 62%.
`COc1cccc(-c2cnc(N)c(-c3nc4ccc(C(F)(F)F)cc4[nH]3)c2)c1.Cl` had an Inhibition of 30%.
Same read-out and setting: the figure for `Cc1cccc2nc(-c3ccc(-c4cccc(CN5CCC(N)C5)c4)s3)[nH]c12.O=C(O)C(F)(F)F` (stereo not given) is 78%; for `CCC(C)CN1CCN(c2ccc(NC(=O)c3cccs3)cc2)CC1C.O=C(O)C(F)(F)F` (stereo not given) it is 94%; for `Cc1cccc2nc(-c3cccc(-c4ccc(C(=O)NCCc5ccc(O)c(=O)[nH]5)cc4)c3)[nH]c12` it is 30%.
Same read-out and setting: next, `CN(C)CC1CCCN1Cc1ccccc1-c1cnn(C)c(=O)c1Oc1ccc(F)cc1.O=C(O)C(F)(F)F` (stereo not given): 19%; `CCCCn1c(=N)c(C(=O)NCc2cccnc2)cc2c(=O)n3cccc(C)c3nc21`: 47%.
On the same count and under the same terms, next, `Fc1ccc2[nH]ccc(=NN=Cc3ccccc3Cl)c2c1`: 39%.
In turn, `Cl.O=C(c1cccc(COc2ccc3c(c2)CCN(C2CCCC2)CC3)c1)N1CCN(c2ccncc2)CC1` came in with an Inhibition of 35%.
`CNCCNCc1cccc(-c2ccc(-c3nc4cccc(C)c4[nH]3)s2)c1.O=C(O)C(F)(F)F` came in with an Inhibition of 8%.
Still for that read-out and setting: the figure for `COc1cc2nc(NCCc3ccccc3)nc(NCc3nccs3)c2cc1OC` is 93%; for `N=C(N)NN=Cc1c[nH]c2ccc(-c3ccccc3)cc12.O=C(O)/C=C\C(=O)O` it is 61%.
Still for that read-out and setting: the figure for `CCCC(=O)NC(c1cccs1)c1cc(Cl)c2cccnc2c1O` (stereo not given) is 61%; for `Cl.Oc1ccccc1CNCC12CC3CC(CC(C3)C1)C2` it is 99%.
On the same count and under the same terms, next, `CN(C)CCNC(=O)[C@H](CC1CCCCC1)NC(=O)c1ccc(O)c(-c2ccc(Cl)c(Cl)c2)c1`: 97%; `Cc1cccc2nc(-c3ccc(-c4ccc(NC(=O)C5CCN(C)CC5)cc4)cc3)[nH]c12`: 92%.
`Fc1cccc(COc2ccc(Nc3ncnc4sc(C#CCNC5CCCC5)cc34)cc2Cl)c1` had an Inhibition of 78%.
Still for that read-out and setting: the figure for `Cc1onc(-c2c(Cl)cccc2Cl)c1C(=O)NC1=NC(C)(C)ON1c1ccccc1` is 36%.
The same measure, in the same setting: the figure for `CC[C@H](C)[C@@H](C(=O)N1CCOCC1)N1CC[C@H](NS(=O)(=O)CC(C)(C)c2ccc(Cl)cc2)C1=O` is 95%.
